Rows were chosen to be rich in hits. Some 5.2% of all compounds tested hit in one or more screens of this group.
Tau fluor cs = counter-screen for tau fibril formation inhibitors; actives 0.93% (n = 280,000); Potency, µM (top dose mostly 57.7 µM), for the others: at the top dose activity change, negative = decrease; tau K18 P301L Alexa594 fluorescence, heparin fibrillization; further: potency means the concentration at half of the fitted maximal effect; nearly all actives have a fitted effect of over 55% in size
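Human tau K18 P301L (15 uM unlabeled, 0.24 uM Alexa 594-labeled) in 100 mM sodium acetate pH 7 with 20 uM heparin, 6 hr at 37 C. ThT 30 uM added, 1 hr ambient; Alexa 594 FP and total fluorescence read at 555/632 nm.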
FBPA coupling cs = counter-screen for Giardia aldolase inhibitors: coupling enzyme system; activity change, negative = inhibition, % at 58.2 µM, hits read low; actives 0.67% (n = 290,000); coupling enzyme system counterscreen, AmpLite Red fluorescence; AID 2472; in the data active means activity change below about -30%
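Counterscreen lacking aldolase: glyceraldehyde-3-phosphate coupling-enzyme reagent preincubated 10 min at RT with compound (at 57.5 uM final), then substrate/coupling system with AmpLite Red added; fluorescence read at 525/598 nm after 20 min RT.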
Sfp PPTase inh = blocks B. subtilis Sfp PPTase activity; actives 3.5% (n = 310,000); Potency, µM, for inactives: largest response in the series, negative = inhibition, usual class: inhibitors; Biochemical Sfp PPTase activity, qHTS; Q9F4F7;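 further: the enzyme is Sfp with the accession as filed and its product quenches rhodamine fluorescence; potency means the concentration at half of the fitted maximal effect; 0% = enzyme reaction without inhibitor and -100% = no enzyme wells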
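Fluorescence-quenching assay: 15 nM Sfp-PPTase preincubated 15 min at room temperature with compound, then 5 uM rhodamine-CoA and 12.5 uM BHQ-2-labelled YbbR peptide added. Fluorescence (ex 525/em 598 nm) read at start and after 30 min; difference gives rate.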
Tau fibril ThT = tau fibrillization inhibition (ThT binding). recombinant tau K18 P301L (four-repeat tau fragment), heparin-induced fibrillization, ThT fluorescence. actives 2.1% (n = 270,000). AID 1460. Potency, µM (top dose mostly 57.4 µM), for the others: at the top dose activity, negative = inhibition, most hits filed as inhibitors. P10636; further: potency means the concentration at half of the fitted maximal effect; nearly all actives have a fitted effect of over 55% in size
Target sequence (P10636 561-689 P618L limits assumed): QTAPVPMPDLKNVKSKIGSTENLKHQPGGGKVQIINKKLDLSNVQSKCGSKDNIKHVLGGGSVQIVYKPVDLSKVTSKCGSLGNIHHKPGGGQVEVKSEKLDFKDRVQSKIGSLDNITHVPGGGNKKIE
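In this qHTS, human K18 P301L tau is incubated with compound and heparin for 6 hr at 37 C, and Thioflavin T fluorescence then reports fibril load.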
Tau fibril FP = tau fibrillization inhibition (FP); K18 P301L tau heparin fibrillization, Alexa594 FP, 6 h; Potency, µM (titrated, usually from 57.7 µM), for inactives: at the highest dose activity, negative = inhibition, usual class: inhibitors; actives 0.39% (n = 280,000); P10636; further: potency means the concentration at half of the fitted maximal effect; nearly all actives have a fitted effect of over 55% in size
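Quantitative HTS format: compounds meet 15 uM recombinant K18 P301L tau and Alexa 594-tau tracer in 100 mM sodium acetate pH 7; 20 uM heparin triggers fibrillization at 37 C over 6 hr; FP gives the signal.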
* hit, by the source's call; ? = inconclusive; nt = not tested or not shown; [ ] = dose if it differs, or a comment. Unless noted, the call rests on the fitted dose curve; in most records, active means well fitted curve in the direction sought with a large enough effect; inconclusive means small, poorly fitted or top-dose-only effect, or another doubt; inactive means no such curve, though single readings can be large; an effect the other way counts as inactive or inconclusive. Unless noted, on the % scale 0 is the no-effect control and ±100 the full control effect.

SMILES | Tau fluor cs | FBPA coupling cs | Sfp PPTase inh | Tau fibril ThT | Tau fibril FP
CC[C@]1(O)CC[C@H]2[C@@H]3CCC4=CCCC[C@@H]4[C@H]3CC[C@@]21C | nt | nt | 7% | nt | nt
C=C1C(=O)O[C@H]2[C@H]1[C@H](OC(=O)CC(=O)O[C@@H]1C[C@@H](C)[C@@H]3C=CC(=O)[C@@]3(C)[C@H]3OC(=O)C(=C)[C@H]13)C[C@@H](C)[C@H]1C=CC(=O)[C@]12C | -8% | -1 | -21% | 16µM* | 11µM*
O=C(Nc1ccc(Cl)c(C(F)(F)F)c1)C1CCCN(S(=O)(=O)c2cccc3cccnc23)C1 (centres undefined) | ? | nt | nt | -1% | -19%
O=C(O)CCC(=O)NCCC1=c2ccccc2=N/C1=C\c1c(O)n(Cc2ccc(F)cc2)c(=S)[nH]c1=O | ? | 4 | 35µM* | ? | -2%
O=C1NC(=O)N(Cc2ccc(F)cc2)C(=O)/C1=C\c1ccoc1 | -12% | 3 | -28% | -14% | -4%
C[C@]12[C@H](O)CC3C(CC[C@@H]4C[C@@H](O)CC[C@]34C)[C@@]1(O)CC[C@@H]2C1=CC(=O)OC1 (some centres undefined) | -7% | 4 | 5% | -1% | -5%
Nc1c(C(=O)OCC2CCCO2)c2nc3ccccc3nc2n1Cc1cccs1 (centres undefined) | ? | -20 | ? | ? | -15%
CN1CC[C@@]2(c3cccc(O)c3)Cc3nc4ccccc4cc3C[C@H]2C1 | -1% | 0 | 79µM* | -9% | 3%
C[C@H]1O[C@@H](O[C@H]2[C@@H](O)C[C@H](O[C@H]3[C@@H](O)C[C@H](O[C@H]4CC[C@]5(C)C6CC[C@]7(C)[C@@H](C8=CC(=O)OC8)CC[C@]7(O)C6CC[C@@H]5C4)O[C@@H]3C)O[C@@H]2C)C[C@H](O)[C@@H]1O (some centres undefined) | -1% | 6 | -2% | ? | 4%
CCOc1ccc2nc(NC(=O)c3cccn(Cc4ccc(C)cc4)c3=O)sc2c1 | -2% | nt | nt | -1% | -6%
NC1=N[C@H](O)[C@H]2C3O[C@]4(O)O[C@H](C(O)[C@@]2(N1)[C@@H]4O)C3(O)CO (some centres undefined) | -8% | -2 | 6% | -4% | -5%
CCc1ccc(N2C(=O)NC(=O)C(Cc3ccc(OC)cc3OC)C2=O)cc1 (centres undefined) | -16% | -4 | 50µM* | ? | ?
CCOCCCNC(=O)c1c[nH]c2ccc(S(=O)(=O)N(C)c3ccc(Cl)cc3F)cc2c1=O | ? | nt | nt | 3% | ?
Cc1cc([N+](=O)[O-])c(Cl)cc1NC(=O)C(C)C | 6% | 2 | 10% | 4% | 1%
COc1ccc(C(=O)N2CCOCC2)cc1S(=O)(=O)N1CCC(C)CC1 | 2% | -1 | 20% | 0% | -3%
CN1C(=O)C(Cc2ccsc2)C(=O)N(C)C1=O | -21% | -13 | 28µM* | 25µM* | 32µM*
Cc1cc(O)c2c(c1)C(=O)c1cc(O)cc(O)c1C2=O | 16µM*[quencher] | -3 | -3% | 10µM* | 11%
O=C1Nc2ccc(Br)cc2C(c2ccccc2)=NC1O (centres undefined) | nt | -1 | -1% | nt | nt
CN1C(=O)/C(=C/C=C/c2ccco2)C(=O)NC1=S | ? | -5 | 13µM* | nt | ?
Cc1ccc(/C=C2/C(=O)NC(=O)N(Cc3ccc(F)cc3)C2=O)o1 | -3% | 0 | 35µM* | nt | -1%
Clc1ccc([C@@H](OCCN2CCCCC2)c2ccccc2)cc1 | nt | -5 | 21% | nt | nt
Cn1c(O)c(/C=N/Nc2ccccc2)c(=O)n(C)c1=O | -14% | -1 | 56µM* | ? | -5%
COc1cccc(C2(C#N)CCN(C)CC2)c1 | -8% | 2 | 5% | -5% | -3%
Cc1ccc(/C=C2\C(=O)NC(=O)N(CCc3ccc(F)cc3)C2=O)o1 | -6% | 0 | 40µM* | ? | -11%
Cc1nn(CCC#N)c2c1P(=S)(N1CCCC1)OC(c1ccc(F)cc1)=N2 (centres undefined) | -25% | 2 | 10µM* | 32µM* | ?
O=C(O)c1ccccc1S | -12% | 3 | ? | ? | -14%
Cc1ccc(-n2ncc(C(=O)N3CCN(c4ccc(Cl)cc4)CC3)c2C2CCN(C(=O)OC(C)(C)C)CC2)c(C)c1 | -12% | nt | nt | ? | 1%
CC/C(=N\NC(=S)Nc1ccccc1)c1c(O)[nH]c(=O)[nH]c1=O | -11% | -1 | 22µM* | ? | ?
Cc1c(O)c(=O)ccn1C | -9% | -1 | 56µM* | -13% | -10%
CCON=O | nt | nt | -2% | nt | nt

Assay outcomes (PubChem BioAssay)
